# Screens (PubChem)
# The list is not random: actives were taken first. Their share in the collection is about 6.5%.
# Vaccinia Venus = inhibitors of vaccinia virus (Venus reporter). AID 720580. Potency, µM (highest dose often 36.5 µM), for inactives: top-dose activity change, negative = inhibition, actives largely listed as inhibitors. Vaccinia virus Venus reporter expression, fluorescence. 0.46% of 330,000 active; calls by dose curve; tested in A549 cells; note: potency is the fitted concentration of half-maximal effect; nearly all actives have a fitted effect of over 30% in size
# FMDV antiviral = blocks foot and mouth disease virus; AID 1159524; 1.2% of 410,000 active; FMDV antiviral cell-based qHTS; Potency, µM (doses to about 57.9 µM), without a hit: top-dose activity change, negative = inhibition, actives largely listed as inhibitors; calls by dose curve; tested in HEK293T cells; note: read-out not given here; potency is the fitted concentration of half-maximal effect; nearly all actives have a fitted effect of over 45% in size
# MARV entry inh = Marburg virus entry inhibition; Marburg virus pseudotyped entry inhibition, cell reporter; Potency, µM (doses to about 37.8 µM), for the others: top-dose activity change, negative = inhibition, most hits filed as inhibitors; 1.8% of 300,000 active; calls by dose curve; tested in HEK293 cells; note: potency is the fitted concentration of half-maximal effect
# HCMV inh = inhibitors of human cytomegalovirus | activity change, negative = inhibition, % at 57.5 µM | 4.5% of 410,000 active | AID 1259415 | HFF cells, HCMV-luciferase reporter, 72 h; active compounds read low; in the data active = activity change below about -60%; inconclusive = no clear call, values can overlap the other calls; inactive = above about -39%
#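 Compounds were evaluated in HFFs infected with an HCMV luciferase reporter virus (MOI 1 PFU/cell). Luciferase in lysates collected 72 h post infection served as the replication measure.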
# VACV mCherry inh = vaccinia inhibition (mCherry reporter). 0.63% of 310,000 active. Vaccinia virus mCherry reporter infection, fluorescence. Potency, µM (titrated, usually from 36.5 µM), inactives show top-dose activity change, negative = inhibition, hits mostly inhibitors; calls by dose curve; tested in A549 cells; note: potency is the fitted concentration of half-maximal effect; nearly all actives have a fitted effect of over 35% in size
# LASV entry inh = Lassa virus entry inhibition | Lassa virus pseudotype entry inhibition, cell reporter | Potency, µM (doses to about 37.9 µM), without a hit: at the top dose activity change, negative = inhibition, usual class: inhibitors | 1.2% of 300,000 active; calls by dose curve; tested in HEK293 cells; note: potency is the fitted concentration of half-maximal effect; nearly all actives have a fitted effect of over 50% in size
# An asterisk follows results filed as active; i = inactive; ? = inconclusive; · = no result given; ! = repeats disagree; [ ] = another dose, or the depositor's remark. % is set by controls: 0 for no effect and ±100 for the full control effect.
SMILES,Vaccinia Venus,FMDV antiviral,MARV entry inh,HCMV inh,VACV mCherry inh,LASV entry inh
O=C(Nc1ccc(Cl)c(S(=O)(=O)N2CCCCC2)c1)c1ccncc1,-25.1%,-33.9%,?,-77.3*,-27.5%,-26.6%
COc1ccc(OC)c(CNC(=O)C2CCN(c3nc4ccccc4nc3C(F)(F)F)CC2)c1,-10.5%,-23.4%,·,6.8,3.8%,0.3%[46.1 µM]
O=C(c1nc(-c2ccc(Cl)cc2)n2c1CCCCC2)N1CCN(c2ccccc2F)CC1,-14.4%,-14.0%,·,9.6,-12.7%,-11.7%[46.1 µM]
COc1ccc(NC(=O)NC2CCCc3ccccc32)c(OC)c1 (configuration not stated),-16.9%,-22.7%,-17.0%[46.1 µM],-4.6,-11.7%,-6.7%[46.1 µM]
COc1ccc(C)cc1-n1nnc(C(=O)Nc2cccc(SC)c2)c1C,-9.6%,?,-23.4%[46.1 µM],-28.7,-23.8%,-2.7%[46.1 µM]
COc1c(/C=N/Nc2nc(N3CCCCC3)nc(N3CCCCC3)n2)cccc1[N+](=O)[O-],-10.9%,-2.9%,?,-91.5*,-1.9%,-18.2%
CCn1c(-c2cccnc2)nc2cc(NC(=O)COC)cc(C(=O)N3CCc4ccccc4C3)c21,-7.0%,-17.4%,·,·,-11.9%,·
O=C(NCc1ccccc1)c1nc(S(=O)(=O)Cc2ccccc2)ncc1Cl,-20.0%,31.6µM*,-7.4%[46.1 µM],-77.6*,-20.6%,?
CCc1nc2ccc(C(=O)NCCCN3CCN(c4ccccc4F)CC3)cc2nc1CC,-19.5%,0.0%,10µM*,22.7,-3.3%,?
CCOC(=O)C1=C[C@@H](C(C)(C)C)N(S(=O)(=O)c2ccc(C)cc2)[C@H]1c1ccc(OC)cc1,-2.1%,-16.0%,·,-64.1*,11.4%,·
C#CCN1C(=O)C(O)(CC(=O)c2ccc(OC)c(OC)c2)c2cc(Br)ccc21 (configuration not stated),-11.6%,2.8%,-9.6%[46.1 µM],-62.0*,-9.7%,-15.6%[46.1 µM]
Cc1cc(C(=O)NCc2nc(-c3cccc(NC(=O)c4cc(C)oc4C)c3)oc2C)nc(C)n1,2.8%,-20.6%,·,·,-15.6%,·
COc1ccc(CN2CCN(C(=O)CCC(=O)Nc3nnc(CC(C)C)s3)CC2)cc1F,·,?,·,-65.3*,·,·
Cc1c(CC(=O)NCc2ccccc2Cl)c(=O)oc2cc(O)ccc12,-7.4%,39.3%,?,5.1,-0.7%,4.3%[46.1 µM]
O=C(C1=C[C@H](c2ccc(Br)cc2)C[C@H](OCCCCO)O1)N1CCN(Cc2ccc3c(c2)OCO3)CC1,?,-28.7%,·,·,?,·
CC(C)C1CC(CCN)(Cc2ccccc2)CCO1 (configuration not stated),-17.4%,-8.7%,14.6µM*,?,-9.2%,0.2%[46.1 µM]
CCN1[C@H](C(=O)OC)[C@@H](CO)[C@@H]2Cn3c(ccc(Br)c3=O)[C@@H]21,·,·,·,19.9,·,·
O=C(CC1(O)C(=O)N(Cc2ccccc2)c2ccc(Br)cc21)c1ccccc1 (configuration not stated),-12.4%,5.7%,-28.4%[46.1 µM],14.2,-1.0%,-25.4%[46.1 µM]
Cc1cccc(N2CCC(N3CCN(C4CCCCC4)C(CCO)C3)CC2)c1C (configuration not stated),-10.0%,?,?,-75.3*,?,5.9%[46.1 µM]
Cc1ccc(NC2=Nc3ccccc3CC2)cc1,-17.6%,-41.3%,7.94µM*,29.0,·,?
Cc1cccc(-n2c3nc(=O)[nH]c(=O)c-3cc3cc([N+](=O)[O-])ccc32)c1,?,35.5µM*,?,-66.1*,?,?
Cn1nc(C(=O)NCCN2Cc3ccccc3OC(c3ccsc3)C2)c2ccccc2c1=O (configuration not stated),-2.8%,-5.4%,·,·,-8.1%,·
CC12CCC(C(=O)Nc3ccc(Cl)cc3)([C@H](Br)C1=O)C2(C)C (some centres not stated),-4.2%,-26.7%,-11.8%[46.1 µM],-60.5*,i,3.6%
COc1ccc(CN2C(=O)C(n3cccc3)c3cc(F)ccc32)cc1 (configuration not stated),·,·,·,-17.7,·,·
CC(=NNC(=S)N1CCN(c2ccccn2)CC1)c1ccccn1,-1.9%,-8.8%,?,-13.8,i,-9.3%
C=C1C[C@@]2(C)CCCC3=CC(=O)C=C[C@@]32Oc2ccccc21,·,·,·,-14.3,·,·
CCC[C@H]1[C@H](NCc2ccccc2)CC[C@@]23CCCN2C(=O)CCC[C@@H]13,·,·,·,-6.7,·,·
COC(=O)c1ccc2nc(C3CCCCC3)c(Cc3ccccc3OC)n2c1,·,·,·,26.1,·,·
